According to publication PMC4336329 (PLoS ONE, 2015):
Hit rate of the full screen: of about 310,000 compounds, about 14,000 (4.5%) showed an effect of 50% or more. Effects have a minus sign here. This excerpt belongs to a sample that is enriched for strong results.

The compounds below were run against human ether-à-go-go-related gene (hERG) potassium channel (human, UniProt Q12809) (assay: primary screen, population patch clamp on CHO cells stably expressing hERG; higher = less effect of the substance).
human ether-à-go-go-related gene (hERG) potassium channel, sequence (Q12809 whole entry, looked up): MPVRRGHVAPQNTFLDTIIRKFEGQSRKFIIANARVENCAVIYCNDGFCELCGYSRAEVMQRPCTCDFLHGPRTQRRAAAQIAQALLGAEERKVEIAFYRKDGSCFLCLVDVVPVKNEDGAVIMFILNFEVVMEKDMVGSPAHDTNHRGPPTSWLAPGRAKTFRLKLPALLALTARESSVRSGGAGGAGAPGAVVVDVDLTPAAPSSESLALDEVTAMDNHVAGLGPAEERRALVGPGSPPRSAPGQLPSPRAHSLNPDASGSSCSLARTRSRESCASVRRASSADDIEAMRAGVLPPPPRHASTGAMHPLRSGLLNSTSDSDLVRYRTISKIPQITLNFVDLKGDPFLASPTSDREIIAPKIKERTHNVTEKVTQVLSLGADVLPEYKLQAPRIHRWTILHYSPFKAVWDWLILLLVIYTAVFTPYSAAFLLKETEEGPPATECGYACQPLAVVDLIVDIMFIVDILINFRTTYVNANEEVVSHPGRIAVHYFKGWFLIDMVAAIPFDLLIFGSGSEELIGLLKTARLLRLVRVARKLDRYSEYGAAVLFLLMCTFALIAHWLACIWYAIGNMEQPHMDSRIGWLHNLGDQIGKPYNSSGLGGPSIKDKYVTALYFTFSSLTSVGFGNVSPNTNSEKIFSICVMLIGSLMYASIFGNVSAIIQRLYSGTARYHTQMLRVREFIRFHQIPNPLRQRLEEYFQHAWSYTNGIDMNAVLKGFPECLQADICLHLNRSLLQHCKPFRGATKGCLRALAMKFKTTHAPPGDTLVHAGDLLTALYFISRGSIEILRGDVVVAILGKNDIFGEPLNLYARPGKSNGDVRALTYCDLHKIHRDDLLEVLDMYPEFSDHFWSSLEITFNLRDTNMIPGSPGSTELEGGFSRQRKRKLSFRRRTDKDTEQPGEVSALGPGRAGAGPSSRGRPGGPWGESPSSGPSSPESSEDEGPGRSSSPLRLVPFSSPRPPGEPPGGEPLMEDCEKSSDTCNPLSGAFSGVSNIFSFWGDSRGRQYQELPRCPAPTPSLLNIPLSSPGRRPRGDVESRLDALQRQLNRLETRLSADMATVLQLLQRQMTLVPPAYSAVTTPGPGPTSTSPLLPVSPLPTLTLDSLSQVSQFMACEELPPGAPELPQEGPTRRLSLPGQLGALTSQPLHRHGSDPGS
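Note: peak tail current of the secondary pulse compared with the same well before compound.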

Structure (SMILES)	hERG current change (%, negative = inhibition) at 10uM
Cc1ccc(Cl)c(OCC(=O)Nc2ccccc2N2CCCCC2)c1	5.15%
COC(=O)C(C)N(C#N)c1nc(C)cc(C)n1 (centres unmarked)	8.78%
CCOC(=O)c1snc(C(=O)NC2CCCCC2)c1N	-6.13%
CCOC(=O)C1CCCN(C(=O)c2cc(-c3ccc(C)cc3)nc3ccccc23)C1 (centres unmarked)	-37.6%
CN1CCC(N(C)C(=S)Nc2ccc(F)cc2)CC1	21.3%
CCn1c(CNC(=O)C2CCCCC2)cc2cc(C)ccc21	28%
COc1ccc(-n2nc(C(=O)NCC(=O)NC(C)C)c3ccccc3c2=O)cc1	13.7%
CCCCn1c(N)c(N(CC(C)C)C(=O)C2CC(=O)N(CCc3ccccc3)C2)c(=O)[nH]c1=O (centres unmarked)	7.09%
COc1ccc(-n2c(-c3ccc(Cl)cc3)c[n+]3c2CCCCC3)cc1.[Br-]	-29.8%
CCn1c(N)[n+](CC(=O)Nc2ccc(SC(F)F)cc2)c2ccccc21.[Cl-]	-78.4%
Cn1c(-c2ccccc2)cnc1SCc1nc2ccccc2c(=O)[nH]1	-59.9%
CC(OC(=O)c1ccc2ncsc2c1)C(=O)N1CCCC1 (centres unmarked)	-56.9%
CCOC(=O)NNC(=O)CCn1c2c(c3ccccc31)CCCC2	-16.4%
CN(CC1CCCCO1)C(=O)c1cc(COc2ccc(F)cc2Cl)on1 (centres unmarked)	-87.1%
COc1ccc(CCN(C)CC(=O)Nc2cc(C)nc3ccccc23)cc1OC.O=C(O)C(=O)O	5.34%
Cc1ccc(N)c(N)c1	6.61%
CCN(CC)CCn1c(OC)cc(=O)[nH]c1=O	17.6%
COc1ccc(CC(=O)Nc2cccc(-c3ccc4nnc(C)n4n3)c2)cc1	-54.1%
CC(C)c1cc(-c2n[nH]c(=S)n2Cc2ccccc2)cs1	17.8%
Fc1cccc(Cl)c1Cn1nnc(-c2ccc3c(c2)OCO3)n1	-1.37%
O=C(c1cccc([N+](=O)[O-])c1)N1CCCN(C(=O)c2cccc([N+](=O)[O-])c2)CC1	-42%
C=CCn1c(SCc2c(C(=O)OC)sc(N)c2C(=O)OC)nnc1-c1ccc(Br)cc1	-65.4%
CNC(=O)C1CCN(S(=O)(=O)c2c(C)noc2/C=C/c2ccccc2F)CC1	11.4%

Structure (SMILES)	hERG current change (%, negative = inhibition) at 10uM
Cc1ccc(S(=O)(=O)N2CCN(CC(=O)N/N=C/C=C/c3ccccc3)CC2)cc1	-73.8%
COc1ccc(/C=c2\sc3nc(-c4ccccc4OC)nn3c2=O)c(OC)c1	9.67%
O=C(c1ccc2ncsc2c1)N1CCCCC1	17.9%
COc1ccccc1N1CCN(C(=O)c2ccc([N+](=O)[O-])s2)CC1	-54.5%
Cc1cc(Cl)cc(Cl)c1OCCN1CCCC1	-55%
CC(=O)Nc1ccc(S(=O)(=O)N2CCCC(C(=O)O)C2)cc1 (centres unmarked)	-3.16%
COc1ccc(-c2c[n+](CC(=O)OC3CC(C)CCC3C(C)C)c3n2CCC3)cc1.[Cl-] (centres unmarked)	-69.3%
COC(=O)C(C(=O)OC)=C(/C=C/C=C/N(C)C)N(C)C	13.9%
COc1ccc(N2CCN(CC(=O)c3c(C)n(C)c4ccc(OC)cc34)CC2)cc1	-4.1%
CCOc1cc(CNCCO)ccc1OCC(=O)NC(C)(C)C.Cl	15.7%
CCn1c(SCc2ccccc2)nnc1-c1ccc(S(=O)(=O)N2CCCCC2)cc1	-36.2%
CCOc1ccc(CNc2ccc3c(c2)ncn3C(C)(C)C)cc1	-58.6%
Oc1ccccc1C1=NN(c2ccccc2)C(c2ccc(F)cc2)C1 (centres unmarked)	9.68%
O=C(CN1CCN(Cc2ccccc2)CC1)N1CCCc2c1c(=O)oc1ccc(O)cc21	-14%
CCOc1ccc(C(O)(CCC(C)C)C(CN2CCOCC2)c2ccccc2)cc1.Cl (centres unmarked)	13.3%
Cc1ccc(CNC(=O)CN2CCN(Cc3ccc(C)cc3)C2=O)cc1	-26.5%
CC[N+](CC)(CC#Cc1ccccc1)CC#Cc1ccccc1.[Br-]	-69.8%
Cc1cc(C)cc(NC(=S)NC2CC3CCCC(C2)N3CC(C)C)c1 (centres unmarked)	-7.32%
CN(Cc1ccccc1)c1cc(Cl)nc(N)n1	-1.61%
Cc1nc2c3ccccc3n(CCN3CCCCC3)c2s1.Cl	-28.9%
O=C1C2(c3ccccc3)CN(CCO)CC1(c1ccccc1)CN(CCO)C2	-10.6%
O=C(Nc1ccnn1C1CCN(Cc2ccc(O)c(Cl)c2)CC1)C1CCCC1	-33%
O=C1CCN(Cc2ccccc2)CCN1CCOc1ccccc1	-10.4%

Structure (SMILES)	hERG current change (%, negative = inhibition) at 10uM
COc1ccc(OCCOC(=O)C(C)NS(=O)(=O)c2ccc(NC(C)=O)cc2)cc1 (centres unmarked)	-7.73%
CCn1c(SCC(=O)N2c3ccccc3CC2C)nnc1-c1ccco1 (centres unmarked)	-17.6%
CCOc1ccc(C(=O)Nn2cnnc2)cc1OCC	-70.4%
Cc1ccc(NC(=O)C2CCN(S(=O)(=O)c3ccc4c(c3)CCCC(=O)N4)CC2)cc1N(C)C	-14.7%
OCC1(CO)COC(CCc2ccccc2)=N1	16.1%
O=C(Cn1c(=O)oc2cc(S(=O)(=O)NCc3ccccc3)ccc21)N1CCCC1	15.2%
COc1ccc(N(CC(=O)N2CCN(Cc3ccccc3)CC2)S(C)(=O)=O)cc1	-3%
CCN(CC)S(=O)(=O)c1ccc(C(=O)NCCCN=C2NS(=O)(=O)c3ccccc32)cc1	-5.24%
CCC(C)c1ccc2oc(-c3ccc(NC(=O)c4ncn[nH]4)cc3)nc2c1 (centres unmarked)	-1.89%
CCOc1cc(C#N)ccc1OCC(=O)N1CCN(C(=O)c2cccs2)CC1	-67.7%
O=C1N(Cc2cccnc2)C[C@@H]2C[C@@H](c3cccc(OC4CCCC4)c3)N3CCC[C@@]123	-69.5%
Cc1cc(NC(=O)CN2CCCCC2)n(-c2ccccc2)n1	6.65%
Cc1noc(C)c1COc1cccc(C(=O)OC(C)C(=O)Nc2ccc3c(c2)OCO3)c1 (centres unmarked)	-61.2%
COc1cc(CNc2ncc(-c3ccc(Br)cc3)n2C)cc(OC)c1OC.O=C(O)C(=O)O	-49.9%
Cc1c(CNCCCc2ccccc2)c(C(=O)O)c(C)n1Cc1ccccc1	4.03%
COc1ccc(/C=C(\NC(=O)c2ccccc2)C(=O)NCc2cccnc2)cc1	-70.5%
CCCC1(CCC)NC(=O)N(CC(=O)c2cc(C)n(-c3ccc4c(c3)OCO4)c2C)C1=O	5.65%
CCCN1C(=O)c2cc(C(=O)NC3CCCC3)ccc2C1O (centres unmarked)	-2.01%
COc1ccc(C(=O)NC(=S)NC(C)c2ccccc2)cc1 (centres unmarked)	21.8%
CC1CCN(Cc2c(O)ccc3c(=O)c(-c4nc5ccccc5s4)c(N)oc23)CC1	-48.5%
CCc1nccn1CCC(=O)NC1CC(C)(C)Cc2c1cnn2-c1ccc(OC)cc1 (centres unmarked)	-16.2%
O=[N+]([O-])c1nn(-c2ccc3c(c2)OCCO3)n(O)c1=NC1CCN(Cc2ccccc2)CC1	-17.8%
Cc1cc(C)c(OCCN2CCOCC2)c(Cl)c1	8.09%

Structure (SMILES)	hERG current change (%, negative = inhibition) at 10uM
O=C(Nc1ccc(F)cc1)N1CCN(c2nc3ccccc3s2)CC1	1.48%
O=c1c2ccccc2nc(SCc2ccc([N+](=O)[O-])cc2)n1-c1ccccc1	10.9%
O=C(Nc1ccc(-n2ccnc2P(=O)(O)c2ccccc2)cc1)c1ccccc1Br	-14.9%
CC(C)=CC(=O)N1CCCC(N2CCN(c3ccccc3C)CC2)C1 (centres unmarked)	-16%
Cc1ccc(N2CCN(CC(O)COC3CCCCC3)CC2)cc1 (centres unmarked)	-56.1%
Cc1[nH]c2ccccc2c1/C=N/Nc1ccc([N+](=O)[O-])cc1	3.95%
COc1ccc(-c2cnnn2-c2ccc(NC(=O)/C=C/c3ccc(OC)c(OC)c3)cc2)cc1	-5.92%
COC(=O)c1ccc(OCC(O)CN2CCN(CC(O)COc3ccc(C(=O)OC)cc3)CC2)cc1 (centres unmarked)	-72.9%
C/C(CC(=O)Nc1ccc(Cl)c(C(F)(F)F)c1)=N\NC(=O)c1cnccn1	-25.8%
Cc1cccc(OCC(=O)NNC(=O)c2ccc([N+](=O)[O-])cc2)c1	1.5%
C[C@H](NC(=O)c1nc[nH]c1C(=O)N(C)Cc1ccccc1)C(=O)OC(C)(C)C	5.67%
COc1cccc(CC(=O)Nc2ccc3nc(C)sc3c2)c1	8.73%
Cc1ccc(N2C(=O)C3C4C=CC(C4)C3C2=O)cc1C (centres unmarked)	13.3%
OC1=C(O)c2nc3ccccc3nc21	-1.17%
O=C1CC(N2CCN(C/C=C/c3ccccc3)CC2)C(=O)N1CCc1ccccc1 (centres unmarked)	-58.1%
Cn1c(SCC(=O)N/N=C/C=C\c2ccccc2[N+](=O)[O-])nc2ccccc21	10.4%
O=C(Nc1ccc(Oc2ccc(NC(=O)c3ccco3)c(NC(=O)c3ccco3)c2)cc1)c1ccco1	-13.5%
CCn1c(N2CCN(S(=O)(=O)c3ccc(F)cc3)CC2)nc2ccccc21	-36.2%
CCOC(=O)C1CCN(Cc2cc(C(C)C)c(O)c(C(C)C)c2)CC1	-41.3%
COCCNC(=O)CCC1CCN(Cc2cccc(-c3ccc(C)o3)c2)CC1	-25.3%
